# Data published in PubChem BioAssay (NCI).
# This is part of a sample that, as a whole, favours compounds with a hit. Of some 83,000 tested, about 20% had one in any assay.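 In brief: 96-well plates, 48 h treatment, single concentration, percent growth endpoint.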 Unmarked numbers belong to inactive results. Activity calls are given as the source filed them. How the source made its calls: active means growth percent below 10; inactive means the rest.
# What was measured:
# Assay in all cases: NCI-60 one-dose screen, 48 h (100 = growth as untreated, 0 = no growth, -100 = all killed)
# NCI-H23 lung = conditions: 10 µM unless noted
# NCI-H226 lung = conditions: 10 µM unless noted
# NCI-H322M lung = conditions: 10 µM unless noted
# HOP-62 NSCLC = conditions: 10 µM unless noted
# NCI-H460 lung = conditions: 10 µM unless noted
# A549/ATCC NSCLC = conditions: 10 µM unless noted
# 786-0 renal = conditions: 10 µM unless noted
# COLO 205 colon = conditions: 10 µM unless noted
# DU-145 prostate = conditions: 10 µM unless noted
# K-562 leukemia = conditions: 10 µM unless noted
# MALME-3M melanoma = conditions: 10 µM unless noted
# MDA-MB-231 breast = conditions: 10 µM unless noted
# SF-268 CNS = conditions: 10 µM unless noted
# SF-295 CNS = conditions: 10 µM unless noted
# SF-539 CNS = conditions: 10 µM unless noted
# UACC-257 melanoma = conditions: 10 µM unless noted
# M14 melanoma = conditions: 10 µM unless noted
# RXF 393 renal = conditions: 10 µM unless noted
# HOP-92 NSCLC = conditions: 10 µM
# NCI-H522 lung = conditions: 10 µM
SMILES,growth (NCI-H23 lung),growth (NCI-H226 lung),growth (NCI-H322M lung),growth (HOP-62 NSCLC),growth (NCI-H460 lung),growth (A549/ATCC NSCLC),growth (786-0 renal),growth (COLO 205 colon),growth (DU-145 prostate),growth (K-562 leukemia),growth (MALME-3M melanoma),growth (MDA-MB-231 breast),growth (SF-268 CNS),growth (SF-295 CNS),growth (SF-539 CNS),growth (UACC-257 melanoma),growth (M14 melanoma),growth (RXF 393 renal),growth (HOP-92 NSCLC) [%],growth (NCI-H522 lung)
O=C(c1ccccc1)c1ccccc1-c1ccccc1,46.2%,71.8%,65.6%,32.5%,15.1%,38.3%,37.8%,22.6%,51.1%,14.5%,49.4%,42.1%,45.4%,17.1%,20.4%,55.4%,0.878% (active),,,
C=CCNCCC#N,113%,92.9%,115%,105%,111%,99.2%,102%,116%,113%,109%,114%,119%,112%,,107%,111%,101%,109%,,
CCCCCCCCCCCCCCCCCC(=O)Nc1ccc(O)cc1,98.7%,102%,97%,91.4%,100%,,79%,93%,103%,96.6%,94.1%,86.3%,84.2%,106%,-16% (active),,103%,99.6%,,
CC(CCN1CCN(CCC(C)CC(C)(C)C)C1CC(C)CC(C)(C)C)CC(C)(C)C (stereo not given),100%,98.7%,99.8%,93.5%,101%,96.2%,97.9%,86.2%,103%,58.2%,99.2%,105%,91.5%,114%,91.5%,107%,100%,,,
C=C[C@]1(C)C=C2C(=O)[C@@]3(O)OC[C@@]4(CCCC(C)(C)C43O)C2(O)C(O)C1 (stereo not given in full),80.1%,81.4%,108%,107%,82.5%,76.4%,38.2%,9.48% (active),60.2%,17.1%,5.18% (active),98.3%,83.8%,113%,66.2%,,9.03% (active),21.4%,,
O=C(/C=C/c1ccc(Cl)cc1)c1ccc(Cl)cc1,94.8%,100%,91.3%,102%,104%,95.5%,83.4%,113%,101%,73.9%,91.8%,118%,98.3%,,104%,103%,100%,96%,,
N#CCc1ncc(-c2ccc(C(F)(F)F)cc2)c(NC2CCCCCC2)n1,25.7% [100 µM],55.3% [100 µM],68.1% [100 µM],71.7% [100 µM],8.28% [100 µM] (active),21.1% [100 µM],28.6% [100 µM],18.7% [100 µM],28.5% [100 µM],4.45% [100 µM] (active),25.7% [100 µM],37.4% [100 µM],30.5% [100 µM],,67.2% [100 µM],23.3% [100 µM],19% [100 µM],36.4% [100 µM],,
COC(=O)C(C(=O)OC)C(Br)C(Br)C(Br)c1ccccc1 (stereo not given),108%,96.5%,113%,144%,108%,96%,96.3%,71.2%,89.5%,24.8%,101%,117%,99.2%,,98%,82.7%,104%,57.5%,,
O=C1C=C(OCC=C(C(F)(F)F)C(F)(F)F)c2ccccc2C1=O,19.1%,14.7%,90.5%,66.6%,59%,82.9%,-19.8% (active),52.7%,-15% (active),-15.5% (active),-34.8% (active),7.59% (active),0.611% (active),,,45.8%,26%,-82.5% (active),,
COC(=O)c1c[n+]([O-])ccc1OC,106%,107%,97.1%,97.1%,107%,105%,100%,109%,114%,71.1%,92.1%,99.4%,116%,88.1%,122%,,104%,108%,,
CSCc1ncc(-c2ccc(C(F)(F)F)cc2)c(NC2CCCCCC2)n1,65.9% [25 µM],87.5% [25 µM],97.9% [25 µM],98.6% [25 µM],49.8% [25 µM],68.3% [25 µM],66.4% [25 µM],95% [25 µM],71.4% [25 µM],29.3% [25 µM],68.8% [25 µM],56.2% [25 µM],75.5% [25 µM],,93.8% [25 µM],74.1% [25 µM],67.4% [25 µM],75.4% [25 µM],,
COC(=O)CC(=O)C(=O)OC,103%,97.7%,107%,103%,104%,104%,95.2%,114%,108%,101%,107%,115%,97.4%,,102%,102%,100%,104%,,
CC[C@@H](C)/C=C(C)/C=C/C(=O)c1c(O)c(-c2ccc(OC(=O)[C@@]34CC[C@@](C)(C(=O)O3)C4(C)C)cc2)cn(O)c1=O,21.8%,36.8%,-4.05% (active),21%,-7.48% (active),43.6%,-31.8% (active),112%,10.8%,,,36.7%,-1.52% (active),-9.51% (active),16.7%,2.75% (active),-35.8% (active),31.6%,,
NC(CSC(c1ccccc1)(c1ccccc1)c1ccccc1)C(=O)NCC(=O)O (stereo not given),86.3%,99.6%,47.9%,80%,95.2%,86.8%,71.3%,16.6%,111%,54.2%,52.9%,61.2%,67.3%,,21.3%,54.9%,44.6%,22.6%,,
O=C(NC(=S)NNC(=S)NNc1ccccc1)c1ccccc1,25.9%,40.6%,68.2%,43%,13.2%,,67.7%,81%,98%,9.51% (active),25.5%,78.2%,59.5%,6.98% (active),25.5%,,71.7%,62.8%,,
Oc1ccc(N=Nc2ccc(N=Nc3ccccc3)cc2)cc1,59.9%,57%,49.7%,59.3%,,9.84% (active),38.3%,84.8%,49.3%,-7.03% (active),111%,54.7%,36.9%,8.6% (active),2.09% (active),53%,26.7%,98.2%,79.8,-15.1% (active)
